From PubChem
VHR inh abs: blocks human VHR1 dual specificity phosphatase; P51452; 290,000 tested, 0.52% active; inhibition, % at 13.3 µM; recombinant VHR phosphatase, pNPP absorbance; in the data active means inhibition above about 50%
Target sequence (P51452 whole entry, looked up): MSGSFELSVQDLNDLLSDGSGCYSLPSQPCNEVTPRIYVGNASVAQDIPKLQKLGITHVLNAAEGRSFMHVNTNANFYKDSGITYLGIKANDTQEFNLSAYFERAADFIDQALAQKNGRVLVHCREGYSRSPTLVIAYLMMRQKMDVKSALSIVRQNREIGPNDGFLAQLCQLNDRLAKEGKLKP
BoNT A protease: BoNT A light chain protease inhibition; multiplex microsphere protease substrate cleavage, flow cytometry; inhibition, % at 10 µM; 360,000 tested, 0.17% active; further: plate controls were buffer without enzyme for full effect and enzyme alone for no effect
Bead autofluor: compound fluorescence in toxin protease inhibitor counterscreen; compound autofluorescence counterscreen, microsphere flow cytometry; hits give high values; 360,000 tested, 3.1% active; fluorescence intensity (test concentration not listed); in the data active means fluorescence intensity above about 16000; inconclusive means no clear call, values can overlap the other calls
MazF activator: activators of E. coli MazEF toxin-antitoxin RNase; P0AE70; FAM/BHQ RNA-DNA oligo cleavage fluorescence, 5 h; activation, % at 20 µM; 350,000 tested, 0.32% active; AID 504720; in the data active means activation above about 50%
Target sequence (P0AE70 whole entry, looked up): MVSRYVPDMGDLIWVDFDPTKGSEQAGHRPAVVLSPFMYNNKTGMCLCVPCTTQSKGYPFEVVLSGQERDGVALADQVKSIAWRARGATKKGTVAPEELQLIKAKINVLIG
BoNT-F LC inh: BoNT F light chain protease inhibition. Multiplex microsphere protease cleavage assay, flow cytometry. inhibition, % at 10 µM. 360,000 tested, 0.22% active. AID 588497; in the data active means inhibition above about 35%, passing the limit was not always enough; inconclusive means no clear call, values can overlap the other calls; further: plate controls were buffer without enzyme for full effect and enzyme alone for no effect
Anthrax LF inh2: inhibitors of Bacillus anthracis lethal factor protease | P15917 | AID 588501 | 360,000 tested, 0.12% active | multiplex microsphere protease cleavage assay, LF | inhibition, % at 10 µM; further: plate controls were buffer without enzyme for full effect and enzyme alone for no effect
Starred values were filed as active, the others as inactive; ? = inconclusive; . = not tested or not shown. An excerpt weighted towards active compounds, which were near 4% of everything screened. Unless noted, no stated cut-off is given here; in the data, active means inhibition above about 30%; inconclusive means no clear call, values can overlap the other calls; inactive means below that.

SMILES	VHR inh abs	BoNT A protease	Bead autofluor	MazF activator	BoNT-F LC inh	Anthrax LF inh2
COC(=O)c1ccccc1NC(=O)N1CCN(c2ccccc2F)CC1	13.0	0.5	2460	-1.9	-2.0	-0.7
CCOC(=O)c1sc(N)c(C#N)c1CSc1nnc(C2CCCCC2)n1N	-9.1	4.2	3977	5.4	28.6	2.5
Cc1cccc(C)c1N(CC(O)Cn1c2ccccc2c2ccccc21)S(C)(=O)=O (stereo not drawn)	29.6	1.5	21877*	-2.5	1.2	-0.2
Cc1cccc(C)c1NC(=O)CCN1C(=O)C2C3CCC(C3)C2C1=O (stereo not drawn)	31.1	-3.2	24501*	0.1	-3.0	-2.2
O=C(Nc1ccccc1)c1ccc(OC(=O)c2cc3ccccc3o2)cc1	4.7	1.7	21900*	-0.7	3.9	2.2
CCc1nnc(NC(=O)C(=O)NCCOC(=O)c2ccccc2)s1	15.6	-0.2	7472	-2.4	-3.9	-2.6
CCOc1ccc(S(=O)(=O)Nc2cccc(C(=O)N3CCN(C(C)=O)CC3)c2)cc1	.	-1.8	?	2.8	-5.1	-3.1
CC(=O)Nc1ccc(C(=O)NC(C)c2ccc(-n3ccnc3)cc2)cc1 (stereo not drawn)	53.3*	-0.7	5888	4.9	-9.8	-2.6
CCOc1ccc(OCCOCCn2ccnc2)cc1	16.1	-1.0	3573	1.1	-4.6	-2.7
N#CCCN(CCC#N)C(=O)COc1ccc(Cl)cc1Cl	17.7	3.4	18547*	3.8	1.4	-7.0
CCOC(=O)c1c(S(=O)(=O)N(C)Cc2ccccc2)c(C)n(C)c1C	57.7*	-0.5	5555	0.6	2.1	-3.1
CC(C)C(=O)Nc1ccc(C(=O)NNC(=O)CCCOc2ccc(Cl)cc2Cl)cc1	28.5	?	24267*	-1.6	-3.0	-3.1
Cn1c(=O)c2ncn(CC(=O)Nc3cc(C(F)(F)F)ccc3N3CCOCC3)c2n(C)c1=O	-7.5	0.3	7792	10.0	-2.4	1.0
CCCCCCn1c(=O)[nH]c2nc3cc(N)ccc3nc2c1=O	26.2	.	.	364.0*	.	.
c1ccc(CCCN2CCN(CCOC(c3ccccc3)c3ccccc3)CC2)cc1	.	-0.4	5680	-6.3	2.0	-1.0
Cc1nnc(NC(=O)C2CCCCC2)s1	3.5	?	22880*	6.3	-3.8	-3.2
CCN1CCN(c2oc(-c3ccc(OC)cc3)nc2C#N)CC1	.	-2.2	16578*	1.0	-2.1	-4.3
COc1cc(C(=O)NC2CCN(Cc3nnnn3Cc3cccs3)CC2)cc(OC)c1OC	28.3	0.7	22671*	-1.0	0.8	-7.5
CCN(CC)C(=O)c1ccc2c(=O)n(Cc3ccc4c(c3)OCO4)c(=S)[nH]c2c1	9.5	-3.6	3321	13.3	-25.7	-14.5
COc1ccc(S(=O)(=O)N2CCOCC2)cc1NC(=O)CCCSc1ccccc1	.	-0.3	3967	0.3	-1.3	-0.6
CC(C)Sc1n[nH]c(=O)n1-c1cccc(C(F)(F)F)c1	-0.9	?	3571	7.4	?	-13.6
O=C1C(Cl)=C(NC2CCCCC2)C(=O)N1Cc1ccccc1	3.6	-1.1	4593	-1.7	-0.6	-9.2
COc1cccc(N2CCN(C3CCCC(C)C3)CC2)c1 (stereo not drawn)	-0.6	-3.6	24685*	-4.6	-3.8	-6.8
Cc1ccc(SCc2cc(=O)[nH]c(/N=C(\N)Nc3ccc(C)c(C)c3)n2)cc1	28.7	-3.3	25207*	-2.3	-8.3	-1.1
CC1CCCN(C(=O)CSc2nnc3n(C4CCCC4)c(=O)c4ccccc4n23)C1 (stereo not drawn)	-4.6	0.8	10616	1.8	1.9	-2.5
SMILES	VHR inh abs	BoNT A protease	Bead autofluor	MazF activator	BoNT-F LC inh	Anthrax LF inh2
CNC(=O)ON(C(=O)NC)C1N(C)C(=S)SC1(C)C (stereo not drawn)	8.2	-1.1	10829	-0.4	5.7	0.8
CCn1nc(C)c(NC(=O)/C=C/c2cnn(C)c2)c1C	23.5	8.8	19664*	0.8	10.0	-9.1
Cc1cccc(CN(CC(=O)N/N=C/c2cccs2)S(=O)(=O)c2ccc(Cl)cc2)c1	13.2	-0.6	4341	-0.6	-22.3	-2.1
CCn1cc(/C=c2/sc3n(c2=O)C2c4ccccc4OC(C)(N=3)C2C(=O)OC)c(C)n1 (stereo not drawn)	52.7*	0.4	3275	-3.0	-4.2	-6.7
COCCNC(=O)c1nn2cccnc2c1Cl	22.8	0.8	19754*	2.1	-1.7	-0.1
CCOC(=O)N1CCC(n2c(SCC(=O)NCCC3=CCCCC3)nc3ccccc3c2=O)CC1	12.0	6.8	19812*	0.6	8.8	-1.3
CC(=O)c1cccc(NC(=O)CSc2nnc(-c3ccc(S(=O)(=O)N4CCCC4)cc3)o2)c1	-4.0	1.1	21749*	-3.1	3.8	0.9
COc1ccccc1NS(=O)(=O)c1cc(NC(=O)c2sccc2C)ccc1N1CCCC1	52.9*	-0.3	2554	-1.3	-1.4	-0.2
CCOCN(C(=O)Cn1cnc2ccccc21)c1c(C)cccc1CC	40.7	-0.1	5182	16.4	-1.7	-5.2
Cc1cc(C(=O)Nc2nc3ccc(S(C)(=O)=O)cc3s2)c(C)o1	-11.2	2.1	22296*	-5.7	0.5	-4.9
CCOc1ccc(NS(=O)(=O)c2cc(NC(=O)C3CC3)ccc2C)cc1Br	.	-0.4	2736	0.4	-5.6	-9.9
Cc1ccc(/C=N/NC(=O)CNC(=O)c2cccs2)cc1	10.5	0.6	5833	6.3	7.7	0.3
Cc1cc(NC(=O)CN2CCN(S(=O)(=O)c3ccc(Cl)cc3)CC2)no1	14.6	-0.2	19724*	-2.7	-1.1	-0.3
Cc1cccc(Nc2nc(NC(C)C)nc(Oc3ccc(=O)n(C)n3)n2)c1	18.7	-2.4	23566*	-2.3	-4.3	-1.6
Cc1ccc(C2C(C#N)=C(N)Oc3n[nH]c(-c4cccs4)c32)cc1 (stereo not drawn)	13.2	0.8	2846	4.9	0.6	0.3
CCOC(=O)c1cc(-c2ccc(OC)cc2F)nc2c1c(C)nn2CCC#N	17.3	?	25362*	-9.1	-4.8	-4.0
CCc1ccc(N2CC(C(=O)Nc3cccnc3)CC2=O)cc1 (stereo not drawn)	1.6	-0.4	5196	7.3	-1.5	2.0
CC(=O)C1=C(C)Nc2ncnn2C1c1cccc(OCc2ccccc2)c1 (stereo not drawn)	53.3*	-0.9	4379	3.7	2.0	-12.0
CCCCCC(N)=O	.	-0.1	5196	3.5	0.9	-4.1
Cc1cc(C(=O)CCl)c(C)n1-c1cccc([N+](=O)[O-])c1	21.7	-1.3	3292	4.0	-0.5	-1.5
O=C(O)c1ccc(S(=O)(=O)N2CCC(c3nc(-c4ccccc4Cl)no3)CC2)cc1	-26.5	?	23179*	-4.4	-1.3	-2.4
COc1cccc(C2CC(c3ccccc3Cl)Nc3ncnn32)c1 (stereo not drawn)	.	4.3	18432*	2.9	4.9	-6.6
Cc1cn(C2CCCCO2)c(=O)nc1NO (stereo not drawn)	.	-1.0	3524	3.7	-7.6	2.8
O=C(c1cccs1)N(CC1CCCO1)c1nc(-c2ccccc2)cs1 (stereo not drawn)	5.5	-0.6	23325*	1.5	-2.5	-0.2
